Experimental data reported in PubChem BioAssay.
Activity calls are given as the source filed them.

Columns and labels:
[1] = system: PRMT1 (protein arginine N-methyltransferase 1); assay: small molecules binding arginine methyltransferase PRMT1 – biochemical, small-molecule microarray, 635 nm fluorescence, primary screen (AID 1088); details: higher = more signal;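 also: binding of Prmt1 protein to compounds spotted on small-molecule microarray slides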
[2] = growth effects on S. cerevisiae YJM789 – YJM789 clinical isolate, OD600, 24 h, basal, primary screen (AID 1089); details: higher = more signal, called active from +8 up or from −8 down;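 also: growth of clinical yeast isolate S. cerevisiae YJM 789 seeded 1000 cells per well; test concentration not given here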
[3] = S. pombe growth modifiers, basal conditions – strain 972, OD600, 24 h, no modulator, primary screen (AID 1090);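 also: basal condition with compound alone and no growth modifier present; test concentration not given here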; details: S. pombe 972 growth, higher = more signal, called active from +8 up or from −8 down
[4] = budding yeast growth modifiers under rapamycin – strain BY4716, OD600, 96 h, primary screen (AID 1091); also: test concentration not given here; details: S. cerevisiae BY4716 + rapamycin, higher = more signal, called active from +8 up or from −8 down
[5] = target: Torsin-1A-interacting protein 2 (Homo sapiens) (UniProt Q8NFQ8); assay: small molecules binding lysate-expressed LULL1 – cell lysate, human LULL1 lysate, 635/667 nm fluorescence, primary screen (AID 1092); details: small-molecule microarray, hLULL1 lysate binding, 635 nm fluorescence; higher = more signal;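 also: probe is lysate of COS7 cells overexpressing human LULL1; score merges per-feature 667 nm fluorescence with signal-to-noise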
Chain of Torsin-1A-interacting protein 2 (Homo sapiens) (Q8NFQ8 whole entry, looked up): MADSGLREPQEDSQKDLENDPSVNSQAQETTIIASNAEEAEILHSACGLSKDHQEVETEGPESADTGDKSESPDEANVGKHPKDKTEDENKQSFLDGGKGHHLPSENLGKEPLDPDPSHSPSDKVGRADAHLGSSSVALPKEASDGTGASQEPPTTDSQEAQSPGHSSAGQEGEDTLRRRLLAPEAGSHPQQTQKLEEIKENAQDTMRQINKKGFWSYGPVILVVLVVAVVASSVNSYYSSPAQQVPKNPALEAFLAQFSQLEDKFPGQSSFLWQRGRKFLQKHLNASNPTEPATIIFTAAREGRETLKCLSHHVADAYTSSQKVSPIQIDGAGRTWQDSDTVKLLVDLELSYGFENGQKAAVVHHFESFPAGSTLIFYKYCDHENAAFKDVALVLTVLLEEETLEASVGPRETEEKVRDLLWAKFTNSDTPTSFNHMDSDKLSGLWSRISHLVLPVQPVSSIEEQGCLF

[6] = optical density change of DRC41 E. coli – strain DRC41, OD650, 24 h, E. coli filamentation project, primary screen (AID 1093);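 also: MC1000 strain lacking acrAB efflux and sulA so SOS filamentation is blocked; test concentration not given here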; details: E. coli DRC41 growth, higher = more signal, called active from +8 up or from −8 down
[7] = probe aLefty2 binding to arrayed compounds – biochemical, biotinylated probe, 635/667 nm fluorescence, primary screen (AID 1094); details: small-molecule microarray, higher = more signal;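 also: score merges spot fluorescence near 667 nm with spot signal-to-noise ratio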
[8] = system: Noggin (protein binding on small-molecule microarray); assay: small molecules binding Noggin protein – biochemical, 635/667 nm fluorescence, primary screen (AID 1095); details: 635 nm fluorescence, higher = more signal;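 also: score merges 667 nm feature fluorescence with signal to noise over triplicate slides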
[9] = target: Neurogenic locus notch homolog protein 3 (Homo sapiens) (UniProt Q9UM47); assay: small molecules binding NOTCH3 protein – biochemical, 635/667 nm fluorescence, primary screen (AID 1096); details: small-molecule microarray, 635 nm fluorescence, higher = more signal
Chain of Neurogenic locus notch homolog protein 3 (Homo sapiens) (Q9UM47 whole entry, looked up): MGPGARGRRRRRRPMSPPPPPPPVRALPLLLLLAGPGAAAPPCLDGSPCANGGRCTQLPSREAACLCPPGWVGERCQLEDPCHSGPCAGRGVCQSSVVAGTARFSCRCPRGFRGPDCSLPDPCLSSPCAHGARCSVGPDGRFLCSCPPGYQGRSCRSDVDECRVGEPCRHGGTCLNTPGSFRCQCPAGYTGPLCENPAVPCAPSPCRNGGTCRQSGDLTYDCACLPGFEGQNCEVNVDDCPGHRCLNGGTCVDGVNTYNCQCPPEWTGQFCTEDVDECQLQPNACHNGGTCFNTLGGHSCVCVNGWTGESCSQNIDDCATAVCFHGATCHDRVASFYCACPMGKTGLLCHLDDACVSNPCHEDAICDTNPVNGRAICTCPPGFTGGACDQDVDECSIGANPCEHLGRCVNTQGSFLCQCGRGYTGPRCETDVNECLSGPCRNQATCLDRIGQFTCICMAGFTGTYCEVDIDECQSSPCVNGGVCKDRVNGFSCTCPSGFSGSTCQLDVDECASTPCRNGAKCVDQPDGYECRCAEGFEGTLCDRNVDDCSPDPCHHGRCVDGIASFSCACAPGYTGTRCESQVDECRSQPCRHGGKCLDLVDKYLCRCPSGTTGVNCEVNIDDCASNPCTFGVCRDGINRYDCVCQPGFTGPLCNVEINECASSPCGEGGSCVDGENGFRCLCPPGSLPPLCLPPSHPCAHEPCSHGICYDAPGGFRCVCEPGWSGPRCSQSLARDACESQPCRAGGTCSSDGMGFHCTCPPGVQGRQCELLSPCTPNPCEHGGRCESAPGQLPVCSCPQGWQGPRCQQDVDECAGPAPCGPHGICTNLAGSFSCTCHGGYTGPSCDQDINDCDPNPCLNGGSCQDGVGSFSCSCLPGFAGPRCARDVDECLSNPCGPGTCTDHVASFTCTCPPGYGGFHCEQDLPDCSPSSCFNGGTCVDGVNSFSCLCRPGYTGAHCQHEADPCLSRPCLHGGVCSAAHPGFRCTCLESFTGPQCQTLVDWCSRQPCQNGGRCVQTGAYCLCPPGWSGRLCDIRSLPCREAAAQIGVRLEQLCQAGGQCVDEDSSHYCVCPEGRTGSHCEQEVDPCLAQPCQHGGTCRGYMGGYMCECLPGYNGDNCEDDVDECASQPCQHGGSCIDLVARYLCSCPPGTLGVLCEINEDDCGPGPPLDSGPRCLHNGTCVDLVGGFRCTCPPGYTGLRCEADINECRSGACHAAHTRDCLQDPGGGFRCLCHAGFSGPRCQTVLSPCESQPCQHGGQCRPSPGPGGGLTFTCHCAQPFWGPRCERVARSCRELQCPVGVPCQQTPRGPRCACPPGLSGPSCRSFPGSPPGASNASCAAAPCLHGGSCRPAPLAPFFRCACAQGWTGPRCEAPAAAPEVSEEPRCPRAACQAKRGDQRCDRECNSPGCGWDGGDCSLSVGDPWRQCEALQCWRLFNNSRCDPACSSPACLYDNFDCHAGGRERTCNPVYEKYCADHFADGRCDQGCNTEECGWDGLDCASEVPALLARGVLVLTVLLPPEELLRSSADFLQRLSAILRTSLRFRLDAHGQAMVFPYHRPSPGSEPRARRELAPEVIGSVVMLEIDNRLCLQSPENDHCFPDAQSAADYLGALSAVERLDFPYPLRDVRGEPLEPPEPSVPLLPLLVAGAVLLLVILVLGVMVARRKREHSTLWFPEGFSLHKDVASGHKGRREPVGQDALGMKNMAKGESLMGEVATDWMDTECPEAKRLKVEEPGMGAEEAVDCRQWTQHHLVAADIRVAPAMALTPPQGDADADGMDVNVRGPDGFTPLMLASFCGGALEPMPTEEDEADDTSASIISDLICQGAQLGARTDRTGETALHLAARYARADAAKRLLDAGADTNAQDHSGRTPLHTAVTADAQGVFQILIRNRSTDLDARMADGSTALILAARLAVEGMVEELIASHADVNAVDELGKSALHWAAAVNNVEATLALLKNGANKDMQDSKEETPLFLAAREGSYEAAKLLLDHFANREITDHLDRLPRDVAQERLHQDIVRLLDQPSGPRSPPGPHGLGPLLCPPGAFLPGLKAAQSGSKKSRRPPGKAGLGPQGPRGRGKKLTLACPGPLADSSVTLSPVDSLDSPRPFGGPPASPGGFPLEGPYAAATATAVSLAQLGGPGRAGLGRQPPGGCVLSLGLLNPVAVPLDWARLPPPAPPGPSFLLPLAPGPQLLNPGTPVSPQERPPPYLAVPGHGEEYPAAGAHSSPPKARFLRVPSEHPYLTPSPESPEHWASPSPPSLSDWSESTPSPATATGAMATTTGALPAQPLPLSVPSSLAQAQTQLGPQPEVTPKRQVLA

[10] = probe aEGFR binding to arrayed compounds – biochemical, biotinylated probe, 635/667 nm fluorescence, primary screen (AID 1097); details: small-molecule microarray, higher = more signal;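 also: probe is a biotinylated anti-EGFR antibody binding compounds printed on slides; score combines fluorescence near 667 nm and signal to noise of each spot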
[11] = system: Plasmodium falciparum Sir2 (PF13_0152, Sir2A); assay: Plasmodium falciparum Sir2A binding compounds – biochemical, small-molecule microarray, 635 nm fluorescence, primary screen (AID 1098); details: fluorescence 635 nm, higher = more signal;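 also: score merges spot fluorescence intensity with its signal-to-noise ratio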
[12] = probe aDKK1 binding to arrayed compounds – biochemical, biotinylated probe, 635/667 nm fluorescence, primary screen (AID 1099); details: small-molecule microarray, higher = more signal;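 also: score merges 667nm spot fluorescence with signal to noise across triplicate slides; reference of the scale not given here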
[13] = probe aCHRDL2 binding to arrayed compounds – biochemical, biotinylated probe, 635/667 nm fluorescence, primary screen (AID 1100); details: small-molecule microarray, higher = more signal
[14] = change in splice reporter luminescence, either direction, cell-based, HEK293, spliceosome inhibition project, primary screen (AID 1101); details: HEK293 splicing luciferase reporter, 24 h, higher = more signal, called active from +8 up or from −8 down;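 also: HEK293 cells carrying a splicing-competent luciferase reporter gene; test concentration not given here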
[15] = target: Fibroblast growth factor 10 (Homo sapiens) (UniProt O15520); assay: compounds binding fibroblast growth factor 10 – biochemical, small-molecule microarray, 635 nm fluorescence, primary screen (AID 1102); details: FGF10 binding, fluorescence 635 nm, higher = more signal
Chain of Fibroblast growth factor 10 (Homo sapiens) (O15520 whole entry, looked up): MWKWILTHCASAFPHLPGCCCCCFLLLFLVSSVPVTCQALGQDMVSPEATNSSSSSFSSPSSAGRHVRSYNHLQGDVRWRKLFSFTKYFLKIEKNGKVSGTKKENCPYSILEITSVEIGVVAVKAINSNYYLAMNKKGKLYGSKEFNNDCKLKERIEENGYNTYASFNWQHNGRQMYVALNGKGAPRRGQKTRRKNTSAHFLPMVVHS

[16] = system: glycogen synthase kinase-3 (GSK3A per assay name; protocol says GSK3B); assay: compounds binding glycogen synthase kinase-3 – biochemical, small-molecule microarray, 635 nm fluorescence, GSK3A, primary screen (AID 1103); details: fluorescence 635 nm, higher = more signal; also: the record names both GSK3A and GSK3B
[17] = target: Epidermal growth factor receptor (Homo sapiens) (UniProt P00533); assay: compounds binding epidermal growth factor receptor – biochemical, small-molecule microarray, 635 nm fluorescence, primary screen (AID 1104); details: EGFR binding, higher = more signal;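 also: score merges 667 nm emission intensity with spot signal to noise over triplicate slides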
Chain of Epidermal growth factor receptor (Homo sapiens) (P00533 whole entry, looked up): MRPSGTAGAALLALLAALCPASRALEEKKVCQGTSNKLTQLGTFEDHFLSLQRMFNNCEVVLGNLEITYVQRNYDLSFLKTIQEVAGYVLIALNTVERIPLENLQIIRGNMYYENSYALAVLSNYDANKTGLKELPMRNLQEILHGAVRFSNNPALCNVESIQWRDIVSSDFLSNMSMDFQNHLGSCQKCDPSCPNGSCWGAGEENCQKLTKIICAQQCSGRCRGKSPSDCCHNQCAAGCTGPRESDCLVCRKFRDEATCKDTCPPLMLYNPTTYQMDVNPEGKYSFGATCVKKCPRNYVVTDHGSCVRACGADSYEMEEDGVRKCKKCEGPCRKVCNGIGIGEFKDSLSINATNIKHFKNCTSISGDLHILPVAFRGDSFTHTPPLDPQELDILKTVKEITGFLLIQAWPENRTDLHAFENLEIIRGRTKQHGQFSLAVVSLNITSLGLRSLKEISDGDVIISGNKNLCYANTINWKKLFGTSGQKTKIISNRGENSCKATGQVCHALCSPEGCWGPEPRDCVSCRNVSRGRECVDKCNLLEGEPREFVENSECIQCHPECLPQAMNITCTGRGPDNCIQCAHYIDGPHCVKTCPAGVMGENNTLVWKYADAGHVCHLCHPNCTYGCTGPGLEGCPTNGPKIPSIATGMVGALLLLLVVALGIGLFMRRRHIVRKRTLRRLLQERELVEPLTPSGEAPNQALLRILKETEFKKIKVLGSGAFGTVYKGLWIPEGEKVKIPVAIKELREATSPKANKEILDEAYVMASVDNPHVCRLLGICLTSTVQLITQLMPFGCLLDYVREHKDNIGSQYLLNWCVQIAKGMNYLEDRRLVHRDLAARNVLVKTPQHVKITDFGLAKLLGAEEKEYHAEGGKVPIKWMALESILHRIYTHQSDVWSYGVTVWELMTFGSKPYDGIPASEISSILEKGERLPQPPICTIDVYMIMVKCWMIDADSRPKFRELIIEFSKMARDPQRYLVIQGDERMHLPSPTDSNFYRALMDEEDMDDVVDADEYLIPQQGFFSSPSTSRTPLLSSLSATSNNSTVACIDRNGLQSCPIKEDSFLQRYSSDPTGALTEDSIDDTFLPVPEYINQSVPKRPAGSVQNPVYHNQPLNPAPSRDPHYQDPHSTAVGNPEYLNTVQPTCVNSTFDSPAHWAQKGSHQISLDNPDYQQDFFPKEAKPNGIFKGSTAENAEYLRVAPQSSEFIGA

[18] = target: Follistatin-related protein 3 (Homo sapiens) (UniProt O95633); assay: compounds binding follistatin-related protein 3 – biochemical, small-molecule microarray, 635 nm fluorescence, primary screen (AID 1105); details: FSTL3 binding, higher = more signal;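 also: score merges emission near 667 nm and signal to noise per printed spot across three slides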
Chain of Follistatin-related protein 3 (Homo sapiens) (O95633 whole entry, looked up): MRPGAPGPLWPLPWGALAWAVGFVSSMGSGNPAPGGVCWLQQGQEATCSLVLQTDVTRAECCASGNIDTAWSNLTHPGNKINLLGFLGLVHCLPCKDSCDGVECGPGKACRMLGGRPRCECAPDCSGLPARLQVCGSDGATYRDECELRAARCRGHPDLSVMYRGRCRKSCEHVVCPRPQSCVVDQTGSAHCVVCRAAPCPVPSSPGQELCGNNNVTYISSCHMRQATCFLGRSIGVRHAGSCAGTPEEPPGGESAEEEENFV

[19] = target: Dickkopf-related protein 1 (Homo sapiens) (UniProt O94907); assay: small molecules binding DKK1 protein – biochemical, small-molecule microarray, 635 nm fluorescence scan, primary screen (AID 1106); details: higher = more signal;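 also: score merges emission near 667 nm with signal to noise over three replicate slides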
Chain of Dickkopf-related protein 1 (Homo sapiens) (O94907 whole entry, looked up): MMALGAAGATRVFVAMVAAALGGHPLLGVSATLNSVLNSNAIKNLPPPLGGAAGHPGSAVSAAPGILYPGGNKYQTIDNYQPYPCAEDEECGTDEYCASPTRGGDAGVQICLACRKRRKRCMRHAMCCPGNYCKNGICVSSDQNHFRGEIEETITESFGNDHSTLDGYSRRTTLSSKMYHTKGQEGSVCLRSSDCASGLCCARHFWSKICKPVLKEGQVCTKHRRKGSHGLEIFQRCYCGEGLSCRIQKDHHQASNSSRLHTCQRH

[20] = system: Inhibin beta A chain (activin A); assay: small molecules binding activin A – biochemical, small-molecule microarray, 635 nm fluorescence scan, primary screen (AID 1107); details: INHBA, higher = more signal;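 also: mouse activin A protein probed at 4.33 µg/mL on printed slides; score merges bound-protein fluorescence near 667 nm with spot signal-to-noise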

Row | Compound | composite z-score [1] | z-score [2] | z-score [3] | z-score [4] | composite z-score [5] | z-score [6] | composite z-score [7] | composite z-score [8] | composite z-score [9] | composite z-score [10] | composite z-score [11] | composite z-score [12] | composite z-score [13] | z-score [14] | composite z-score [15] | composite z-score [16] | composite z-score [17] | composite z-score [18] | composite z-score [19] | composite z-score [20]
1 | COc1ccc(CCNC(=O)[C@@]2(Sc3ccc(C)cc3)CC(=O)N(Cc3ccccc3C(F)(F)F)[C@@H]2c2ccc(CO)cc2I)cc1 | 1 | -1.65 (inactive) | -4.64 (inactive) | 1.22 (inactive) | 1.97 | 0.404 (inactive) | -0.0668 | -1.46 | -1.03 | -0.264 | 1.09 | -0.0552 | 1.08 | -1.14 (inactive) | -1.06 | -0.404 | -1.24 | -1.64 | -1.14 | 0.67
2 | Cn1cccc1C(O)C1C=CC2C(=O)N(c3ccccc3)C(=O)C2N1Nc1ccccc1 (stereo not given) | 1.56 | 0.537 (inactive) | 0.445 (inactive) | 0.566 (inactive) | 3.37 | -0.598 (inactive) | 0.27 | 0.781 | 1.02 | 0.0651 | 1.19 | 0.966 | 1.04 | -0.441 (inactive) | 1.3 | 1.27 | 0.671 | 1.41 | 0.456 | 0.865
3 | CC[C@@H]1C=C(C(=O)O)[C@H](c2ccc(C#N)cc2)N1S(=O)(=O)c1ccc(C)cc1 | 0.799 | -0.407 (inactive) | -0.185 (inactive) | -0.104 (inactive) | 3.47 | 0.405 (inactive) | 0.283 | -0.911 | 0.314 | 0.122 | 1.1 | 0.313 | 0.863 | 0.552 (inactive) | 0.396 | 0.39 | -0.967 | -0.406 | -1.22 | 0.264
4 | CN1C2C=C(CCCO)C(C3C(=O)N(C(N)=O)C(=O)C32)C1C1CC1 (stereo not given) | -0.0255 | -0.163 (inactive) | -0.0516 (inactive) | -0.32 (inactive) | 0.0963 | -0.583 (inactive) | -0.0812 | -0.22 | -0.523 | -0.163 | -0.149 | -0.105 | 0.1 | 0.93 (inactive) | -0.0933 | -0.0699 | -0.0436 | -0.785 | 0.0144 | -0.393
5 | COCCOC(=O)N1C(=O)[C@@]2(c3cc(C#CCC(C(=O)OC)C(=O)OC)ccc31)[C@H](c1ccc(OCCO)cc1)N1[C@H](c3ccccc3)[C@H](c3ccccc3)OC(=O)[C@H]1[C@@H]2C(=O)N1CCc2cc(OC)c(OC)cc2C1 | 1.55 | 2.13 (inactive) | 2 (inactive) | 5.2 (inactive) | 2.81 | 0.713 (inactive) | 0.0146 | 1.72 | 1.06 | 0.091 | 0.752 | 0.258 | 0.0031 | 0.414 (inactive) | 1.4 | 1.31 | 0.76 | 1.28 | 0.411 | 0.622
6 | CCOC(=O)C[C@H]1[C@H](OC(=O)c2ccc(C(=O)c3ccccc3)cc2)[C@@H](NC(=O)C2CCCCC2)c2cc(OCCCO)ccc2N1C(=O)c1ccc2ccccc2n1 | 1.34 | -0.882 (inactive) | 0.708 (inactive) | 0.276 (inactive) | 2.01 | 1.25 (inactive) | -0.02 | 0.887 | 1.13 | 0.0213 | 0.698 | -0.0699 | -0.125 | 0.112 (inactive) | 0.839 | 0.432 | 0.34 | 1.03 | 0.595 | 0.456
7 | CN1C(=O)C2C=CC(C(O)c3cccn3C)N(Nc3ccc([N+](=O)[O-])cc3[N+](=O)[O-])C2C1=O (stereo not given) | 0.0715 | 0.82 (inactive) | 1.33 (inactive) | 0.731 (inactive) | 0.711 | -0.345 (inactive) | 0.269 | 0.5 | -0.266 | 0.0365 | 0.0859 | 0.821 | 0.897 | 1.15 (inactive) | 0.219 | -0.269 | -0.157 | -0.0164 | -0.31 | 1.12
8 | CCCCCCCCCC(O)C1C=CC2C(=O)N(c3ccccc3)C(=O)C2N1Nc1cc(OC)c(OC)c(OC)c1 (stereo not given) | 0.619 | 1.13 (inactive) | 0.441 (inactive) | -0.236 (inactive) | 2.23 | -3.91 (inactive) | -0.163 | -0.344 | 0.631 | -0.0978 | 1.04 | -0.0249 | 0.662 | -0.901 (inactive) | -0.4 | -0.214 | -0.381 | -0.246 | -1.12 | 0.655
9 | C=C[C@@H](CO)N(Cc1ccc(OC)cc1)S(=O)(=O)c1ccc(Br)cc1 | -0.043 | -3.19 (inactive) | -6.8 (inactive) | -1.92 (inactive) | 0.268 | 2.31 (inactive) | 0.0711 | -0.193 | -0.731 | -0.0967 | -0.36 | 0.188 | 0.681 | -1.21 (inactive) | 0.0174 | 0.239 | -0.142 | -0.0506 | -0.0478 | 0.0176
10 | O=C1O[C@@H](c2ccccc2)[C@@H](c2ccccc2)N2[C@@H](c3ccc(OCCO)cc3)[C@]3(C(=O)Nc4ccc(C#CC5=CCCCC5)cc43)[C@@H](C(=O)NC[C@H](O)c3ccccc3)[C@H]12 | 1.36 | 1.99 (inactive) | 2.17 (inactive) | 4.09 (inactive) | 2.46 | -0.749 (inactive) | -0.0696 | 1.51 | 1.02 | -0.246 | 0.674 | -0.653 | -0.762 | 0.556 (inactive) | 1.4 | 1.31 | 0.445 | 1.4 | 0.708 | 1.07
